# Reference: PubChem BioAssay AID651871 (Sanford-Burnham Center for Chemical Genomics, 2012)
# “And” between values parts separate entries of the source, which are not always exact repeats. Equal entries are not always repeated.
# Test system: HL-1
# Test: cardiomyocyte survival under oxidative or metabolic stress – cell-based, panel, H9c2 and HL-1, ATP luminescence, set 2, SAR follow-up (AID 651871);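 also: cells exposed to stressor for 2 h before ATP readout; reference of the scale not given here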
# Conditions: H9c2/HL-1 cardiomyocytes, 2-deoxyglucose stress, with 2-deoxyglucose, run 12, at 79 µM (top of the series)
row,SMILES,activity (protection/inhibition)
1,COc1ccc2nc(-c3cc(OC)c(OC)c(OC)c3)cc(C(=O)NCC(=O)Nc3ccc(C(C)=O)cc3)c2c1,62.5%
2,CCOC(=O)c1cccc(NC(=O)CNC(=O)c2cc(-c3cc(OC)c(OC)c(OC)c3)nc3ccccc23)c1,63.3%
3,COc1ccc2c(c1OC)C(=O)N1c3ccccc3C(=O)N(Cc3cccc(Cl)c3Cl)C21 (stereo not drawn),65.5% and -16.5%
